Results filed as inconclusive are left out. A number with no mark means an inactive call. Activity calls are given as the source filed them. Calls follow the shape of the dose curve; as a rule, active = well fitted curve in the direction sought with a large enough effect; inconclusive = small, poorly fitted or top-dose-only effect, or another doubt; inactive = no such curve, though single readings can be large; an effect the other way counts as inactive or inconclusive.
Tests used:
[1] = Quantitative High-Throughput drug screen in 47 multiple myeloma cell lines against the NCATS MIPE library collection: NCIH929_DSMZ cell viability assay (AID 1918978); also: nearly all actives have a fitted effect of over 35% in size
Outline: (§1)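 Inhibition of viability over 48 h was scored by ATP content (CellTiter-Glo) in 500-cell wells. Zero and full viability were defined by media-only and DMSO-only wells.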

[2] = Quantitative High-Throughput drug screen in 47 multiple myeloma cell lines against the NCATS MIPE library collection: MM1S_ATCC cell viability assay (AID 1918980); also: nearly all actives have a fitted effect of over 45% in size
Outline: as §1

[3] = Quantitative High-Throughput drug screen in 47 multiple myeloma cell lines against the NCATS MIPE library collection: KMS28PE_JCRB cell viability assay (AID 1918983); also: nearly all actives have a fitted effect of over 35% in size
Outline: as §1

[4] = Quantitative High-Throughput drug screen in 47 multiple myeloma cell lines against the NCATS MIPE library collection: KMS34_JCRB cell viability assay (AID 1918985); also: nearly all actives have a fitted effect of over 40% in size
Outline: as §1

[5] = Quantitative High-Throughput drug screen in 47 multiple myeloma cell lines against the NCATS MIPE library collection: OCIMY5_PLB cell viability assay (AID 1918988); also: nearly all actives have a fitted effect of over 65% in size
Outline: as §1

[6] = Quantitative High-Throughput drug screen in 47 multiple myeloma cell lines against the NCATS MIPE library collection: U266_ATCC cell viability assay (AID 1919864); also: nearly all actives have a fitted effect of over 35% in size;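 as to viability (% of DMSO control): 0% = media-only wells without cells and 100% = DMSO-only wells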
Outline: as §1

[7] = Quantitative High-Throughput drug screen in 47 multiple myeloma cell lines against the NCATS MIPE library collection: UTMC2_PLB cell viability assay (AID 1919868); details: CellTiter-Glo ATP luminescence, 48 h; viability (% of DMSO control): at 45.8 µM (top of the series); also: nearly all actives have a fitted effect of over 55% in size;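 as to viability (% of DMSO control): 100% = DMSO-only wells and 0% = media-only wells without cells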
Outline: as §1

[8] = Quantitative High-Throughput drug screen in 47 multiple myeloma cell lines against the NCATS MIPE library collection: PE2_PLB cell viability assay (AID 1919869); also: nearly all actives have a fitted effect of over 35% in size
Outline: as §1

[9] = Quantitative High-Throughput drug screen in 47 multiple myeloma cell lines against the NCATS MIPE library collection: RPMI8226_ATCC cell viability assay (AID 1919871); also: nearly all actives have a fitted effect of over 30% in size
Outline: as §1

[10] = Quantitative High-Throughput drug screen in 47 multiple myeloma cell lines against the NCATS MIPE library collection: MM1R_ATCC cell viability assay (AID 1918981); also: nearly all actives have a fitted effect of over 35% in size
Outline: as §1

[11] = Quantitative High-Throughput drug screen in 47 multiple myeloma cell lines against the NCATS MIPE library collection: L363_DSMZ cell viability assay (AID 1918984); also: nearly all actives have a fitted effect of over 40% in size
Outline: as §1

[12] = Quantitative High-Throughput drug screen in 47 multiple myeloma cell lines against the NCATS MIPE library collection: OCIMY7_PLB cell viability assay (AID 1918987); details: OCI-MY7 myeloma viability, CellTiter-Glo ATP, 48 h; viability (% of DMSO): at 45.8 µM (top of the series); also: nearly all actives have a fitted effect of over 65% in size
Outline: as §1

[13] = Quantitative High-Throughput drug screen in 47 multiple myeloma cell lines against the NCATS MIPE library collection: OPM1_PLB cell viability assay (AID 1918989); also: nearly all actives have a fitted effect of over 40% in size
Outline: as §1

[14] = Quantitative High-Throughput drug screen in 47 multiple myeloma cell lines against the NCATS MIPE library collection: SKMM1_PLB cell viability assay (AID 1919863); details: SKMM1 myeloma viability, CellTiter-Glo ATP, 48 h; viability: hits give low values; also: nearly all actives have a fitted effect of over 35% in size
Outline: as §1

[15] = Quantitative High-Throughput drug screen in 47 multiple myeloma cell lines against the NCATS MIPE library collection: XG6_PLB cell viability assay (AID 1919865); also: nearly all actives have a fitted effect of over 40% in size
Outline: as §1

[16] = Quantitative High-Throughput drug screen in 47 multiple myeloma cell lines against the NCATS MIPE library collection: XG1_PLB cell viability assay (AID 1919866); also: nearly all actives have a fitted effect of over 35% in size
Outline: as §1

[17] = Quantitative High-Throughput drug screen in 47 multiple myeloma cell lines against the NCATS MIPE library collection: PCM6_Riken cell viability assay (AID 1919870); also: nearly all actives have a fitted effect of over 30% in size
Outline: as §1

[18] = Quantitative High-Throughput drug screen in 47 multiple myeloma cell lines against the NCATS MIPE library collection: LP1_DSMZ cell viability assay (AID 1918982); also: nearly all actives have a fitted effect of over 35% in size
Outline: as §1

[19] = Quantitative High-Throughput drug screen in 47 multiple myeloma cell lines against the NCATS MIPE library collection: VP6_DJ cell viability assay (AID 1919867); also: nearly all actives have a fitted effect of over 40% in size;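 as to viability (% of DMSO): 100% = DMSO-only wells and 0% = wells with media alone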
Outline: as §1
Potency is read from the fitted curve at half-maximal effect.

Row | SMILES | Potency [1] | Potency [2] | Potency [3] | Potency [4] | Potency [5] | Potency [6] | Potency [7] | Potency [8] | Potency [9] | Potency [10] | Potency [11] | Potency [12] | Potency [13] | Potency [14] | Potency [15] | Potency [16] | Potency [17] | Potency [18] | Potency [19] | viability [14] [%]
1 | O=c1cc(-c2ccc(O)cc2)oc2cc(O)cc(O)c12 | 6.62 µM (active) | 8.33 µM (active) | 18.7 µM (active) | 13.2 µM (active) | 10.5 µM (active) | 20.9 µM (active) | inactive | 20.9 µM (active) | 23.5 µM (active) |  |  |  |  |  |  |  |  |  |  | 
2 | O=C(NCc1ccncc1)C12C[C@H]3C[C@@H](C1)CC(c1ccc(Cl)cc1)(C3)C2 | inactive | 13.2 µM (active) | 23.5 µM (active) |  | 18.7 µM (active) | 16.6 µM (active) |  |  | 29.6 µM (active) | 18.7 µM (active) | 5.26 µM (active) | 18.7 µM (active) | 18.7 µM (active) | 23.5 µM (active) | 4.69 µM (active) |  |  |  |  | 
3 | Oc1ccc(C2=Cc3ccc(O)cc3OC2)cc1 | 2.09 µM (active) | 3.32 µM (active) | 18.7 µM (active) | 0.662 µM (active) | 2.96 µM (active) | 5.9 µM (active) |  | 9.35 µM (active) | 5.9 µM (active) |  |  | 1.32 µM (active) | 1.48 µM (active) | 11.8 µM (active) | 1.32 µM (active) |  |  |  |  | 
4 | COCCOc1nc(-c2ccc(Cl)c(Cl)c2)n(-c2ccc(NC(=O)CCl)cc2)n1 | 13.2 µM (active) |  |  | 18.7 µM (active) | 20.9 µM (active) | 26.4 µM (active) | 20.9 µM (active) | 18.7 µM (active) | 20.9 µM (active) | 14.8 µM (active) | 8.33 µM (active) | 16.6 µM (active) | 20.9 µM (active) |  | 14.8 µM (active) | 16.6 µM (active) | 16.6 µM (active) |  |  | 
5 | CN[C@@H](C)C(=O)N[C@H]1CN(C(=O)CC(C)C)CC[C@H]2CC[C@@H](C(=O)NC(c3ccccc3)c3ccccc3)N2C1=O | 11.8 µM (active) | 9.35 µM (active) |  |  | 20.9 µM (active) |  |  | 9.35 µM (active) |  | 14.8 µM (active) |  | 10.5 µM (active) | 14.8 µM (active) |  | 1.32 µM (active) | 13.2 µM (active) |  |  |  | 
6 | C[C@H](NC(=O)C(=O)Nc1ccccc1C(C)(C)C)C(=O)N[C@@H](CC(=O)O)C(=O)COc1c(F)c(F)cc(F)c1F | inactive | 11.8 µM (active) |  |  |  |  |  | inactive | 14.8 µM (active) | inactive | 0.833 µM (active) |  |  | 16.6 µM (active) |  | inactive |  | 9.35 µM (active) | inactive | 
7 | Nc1ncnc2c1nc(Cl)n2[C@@H]1O[C@H](CO)[C@@H](O)[C@@H]1O | 8.33 µM (active) | 4.18 µM (active) | 18.7 µM (active) |  | 0.418 µM (active) | 14.8 µM (active) |  | 0.235 µM (active) |  | 0.935 µM (active) | 20.9 µM (active) | 10.5 µM (active) |  | 14.8 µM (active) | 1.18 µM (active) | 16.6 µM (active) |  |  | 1.32 µM (active) | 
8 | CCOc1ccc(Nc2nc(-c3c(C)nc4ccccn34)cs2)cc1 | 0.0526 µM (active) |  | 0.0059 µM (active) | 0.0033 µM (active) | 0.0026 µM (active) |  |  |  |  | 0.0059 µM (active) |  |  | 0.0066 µM (active) | 0.264 µM (active) | inactive | inactive |  |  |  | 
9 | O=C(O)C(O)Cc1ccc(O)c(O)c1 (stereo unspecified) | inactive | 16.6 µM (active) | 23.5 µM (active) | 18.7 µM (active) | 23.5 µM (active) | 26.4 µM (active) |  | 16.6 µM (active) | 26.4 µM (active) | 20.9 µM (active) | inactive |  |  | 11.8 µM (active) | inactive |  |  |  |  | 
10 | CO[C@H]1C(=O)[C@]2(C)[C@@H](OC)C[C@H]3OC[C@@]3(OC(C)=O)[C@H]2[C@H](OC(=O)c2ccccc2)[C@]2(O)C[C@H](OC(=O)[C@H](O)[C@@H](NC(=O)OC(C)(C)C)c3ccccc3)C(C)=C1C2(C)C | inactive |  |  | inactive | inactive |  | inactive | inactive | inactive | inactive |  | inactive |  |  |  |  | 0.0012 µM (active) |  | 0.001 µM (active) | 65.2
11 | O=C(O)c1ccc(-c2cc3cccnc3c(-c3ccc4nonc4c3)n2)cc1 | 26.4 µM (active) | 23.5 µM (active) |  |  |  | 20.9 µM (active) |  |  |  |  |  |  | 20.9 µM (active) | 20.9 µM (active) | 20.9 µM (active) | 20.9 µM (active) | 29.6 µM (active) |  | 20.9 µM (active) | 
12 | CCC(=O)NC[C@H](Cc1ccc(OCCc2nc(-c3ccccc3)oc2C)cc1)NC(C)=CC(=O)c1ccc(C(F)(F)F)cc1 | inactive | 1.87 µM (active) | 23.5 µM (active) | 23.5 µM (active) | 18.7 µM (active) | inactive |  | 11.8 µM (active) | 23.5 µM (active) |  |  |  |  | 18.7 µM (active) | 16.6 µM (active) | 5.26 µM (active) | inactive |  |  | 
13 | Cc1ccc(F)c(NC(=O)Nc2ccc(-c3cccc4[nH]nc(N)c34)cc2)c1 | 9.35 µM (active) |  | 26.4 µM (active) |  | 20.9 µM (active) | 16.6 µM (active) | 8.33 µM (active) |  |  | 23.5 µM (active) | 4.18 µM (active) | 4.69 µM (active) | 10.5 µM (active) |  | 16.6 µM (active) | 16.6 µM (active) | 23.5 µM (active) | 16.6 µM (active) | 16.6 µM (active) | 

Source: PubChem BioAssay (NCATS)
